# Results as given in PubChem BioAssay (Tox21).
# Records with an inconclusive call do not appear. A call without a number means that no potency is given here. Calls of active or inactive are those of the source. Calls come from the whole dose curve; as a rule, active = well fitted cell-killing curve with a large enough effect in the repeat runs; inconclusive = weak or mixed curves, or effect the other way; inactive = no such curve, though single readings can be large or run the other way.
# Experiment: qHTS assay to identify small molecule antagonists of the thyroid receptor (TR) signaling pathway - cell viability counter screen (AID 743064); note: nearly all actives have a fitted effect of over 50% in size
# Settings: GH3.TRE-Luc viability, CellTiter-Fluor, 24 h; series mostly up to 70.3 µM
# Excerpt: National Center for Advancing Translational Sciences [NCATS]
# NIH Chemical Genomics Center [NCGC]
# U.S. Environmental Protection Agency [EPA]
# National Institutes of Environmental Health Sciences [NIEHS]
# National Toxicology Program [NTP]
# U.S. Food and Drug Administration [FDA]
# Thyroid receptor (TR), a nuclear hormone receptor, plays an important role in development, proliferation, differentiation, metabolism, brain function, and cardiovascular system. […] To profile the Tox21 10K compound library in TR signaling, a cell-based GH3-TRE-Luc assay (GH3.TRE-Luc cell line, developed by the laboratory of Dr. Albertinka J. Murk, Wageningen University) was used to measure the inhibition of TR. GH3 (rat pituitary tumor) cells stably expressing a TR activity sensor consisting of two TR response elements and a luciferase reporter gene. The cytotoxicity of the Tox21 compound library against the GH3.TRE-Luc cell line was tested in parallel by measuring the cell viability using CellTiter-Fluor assay (Promega, Madison, WI) in the same wells.
# Tox21 Assay Protocol Summary:
# GH3.TRE-Luc cells were dispensed at 1500 cells/4 uL/well into 1536-well white solid bottom plates using a Multidrop Combi dispenser (Thermo Fisher Scientific Inc., Waltham, MA). After the assay plates were incubated at 37 C for 4 hours, 23 nL of library compound or DMSO controls was transferred to the assay plates by a pintool station (Kalypsys, San Diego, CA), followed by addition of 1 ul of T3 (1 nM, final concentration in the wells) to stimulate TR transactivation. The assay plates were incubated at 37 C for 23.5 h, and then 1 uL of CellTiter-Fluor reagent (Promega, Madision, WI) of measuring cytotoxicity was added to each well using a Bioraptr Flying Reagent Dispenser (FRD) workstation (Beckman Coulter, Indianapolis, IN, USA). The plates were incubated at 37C and 5% CO2 for additional 30 min, and fluorescence intensity was measured by a ViewLux plate reader (PerkinElmer, Shelton, CT).
# Potency is the fitted concentration of half-maximal effect.
row,SMILES,Potency
1,CCCCC(O)c1ccccc1 (stereo not given),inactive
2,CCN(CC)CCOC(=O)c1ccc(N)cc1Cl,inactive
3,CCN(CC)CCC(=O)N1c2ccccc2Sc2ccc(C(F)(F)F)cc21,13.3 µM (active)
4,CC[C@H]1NC(=O)[C@@H](NC(=O)c2ncccc2O)[C@@H](C)OC(=O)[C@H](c2ccccc2)NC(=O)[C@@H]2CC(=O)CCN2C(=O)[C@H](Cc2ccccc2)N(C)C(=O)[C@@H]2CCCN2C1=O,inactive
5,CCC(C)(C)OC(=O)N[C@@H](Cc1c[nH]c2ccccc12)C(=O)N[C@@H](CCSC)C(=O)N[C@@H](CC(=O)O)C(=O)N[C@@H](Cc1ccccc1)C(N)=O,inactive
6,CCCOc1cc(N)ccc1C(=O)OCCN(CC)CC,inactive
7,O=P(O)(O)C(O)(Cc1cnc2ccccn12)P(=O)(O)O,inactive
8,Cc1c(N)nc(C(CC(N)=O)NCC(N)C(N)=O)nc1C(=O)NC(C(=O)NC(C)C(O)C(C)C(=O)NC(C(=O)NCCc1nc(-c2nc(C(=O)NCCCN[C@@H](C)c3ccccc3)cs2)cs1)C(C)O)C(O[C@@H]1O[C@@H](CO)[C@@H](O)[C@H](O)[C@@H]1O[C@H]1O[C@H](CO)[C@@H](O)[C@H](OC(N)=O)[C@@H]1O)c1cnc[nH]1 (stereo not given in full),1.68 µM (active)
9,CC(C)(S)[C@@H](N)C(=O)O,inactive
10,CC(C)N1CCN(c2ccc(OC[C@H]3CO[C@](Cn4cncn4)(c4ccc(Cl)cc4Cl)O3)cc2)CC1,6.39 µM (active)
11,CCCCCCCCCCCCCCCCCCOP(=O)([O-])OC1CC[N+](C)(C)CC1,inactive
12,C#CCC(Cc1cnc2nc(N)nc(N)c2n1)c1ccc(C(=O)N[C@@H](CCC(=O)O)C(=O)O)cc1 (stereo not given in full),inactive
13,CCC(C)[C@@H](N)C(=O)O (stereo not given in full),inactive
14,O=C(O)CC/C=C\CC[C@@H]1[C@@H](N2CCCCC2)[C@@H](O)C[C@@H]1OCc1ccc(-c2ccccc2)cc1,inactive
15,CN1CCN(CCC=C2c3ccccc3Sc3ccc(S(=O)(=O)N(C)C)cc32)CC1,13.3 µM (active)
16,CCCCCCCCCCCCCC[n+]1ccc(C)cc1,7.5 µM (active)
17,C=C1C(=O)O[C@H]2[C@H]1CC/C(C)=C\CC[C@@]1(C)O[C@@H]21,8.41 µM (active)
18,CCCCCCCCCCCC(=O)OC[C@@H](O)C1OC[C@H](O)[C@H]1O (stereo not given in full),inactive
19,CC(CN(C)C)CN1c2ccccc2Sc2ccc(C(F)(F)F)cc21 (stereo not given),8.41 µM (active)
20,CCCC(=O)N1CCCN(c2nc(N)c3cc(OC)c(OC)cc3n2)CC1,inactive

row,SMILES,Potency
1,O=P(O)(O)OC(CO)CO,inactive
2,Cc1ccc(S(=O)(=O)NC(=O)N[C@@H](C)Cc2ccccc2)cc1,inactive
3,CCOC(=O)[C@H](CS)NCCN[C@@H](CS)C(=O)OCC,inactive
4,CC1=C(/C=C/C(C)=C/C=C/C(C)=C/C=C/C=C(C)/C=C/C=C(C)/C=C/C2=C(C)C(=O)CCC2(C)C)C(C)(C)CCC1=O,inactive
5,CC(C)C[C@H](NC(=O)[C@@H](Cc1c[nH]c2ccccc12)NC(=O)[C@H](Cc1ccc(O)cc1)NC(=O)[C@H](CO)NC(=O)[C@H](Cc1c[nH]c2ccccc12)NC(=O)[C@H](Cc1cnc[nH]1)NC(=O)[C@@H]1CCC(=O)N1)C(=O)N[C@@H](CCCN=C(N)N)C(=O)N1CCC[C@@H]1C(=O)NCC(N)=O,inactive
6,O=C(NCCNCC(O)COc1ccc(O)cc1)N1CCOCC1 (stereo not given),inactive
7,CC(C)(C)C1(O)CCN2CC3c4ccccc4CCc4cccc(c43)C2C1 (stereo not given),26.6 µM (active)
8,CC(=O)N[C@@H]([C@@H](O)[C@H](O)[C@H](O)CO)[C@@H](O)CC(=O)C(=O)O,inactive
9,COc1ccc(C2(C#N)CCC(C(=O)O)CC2)cc1OC1CCCC1 (stereo not given),inactive
10,c1ccc2cc(C3=NCCN3)ccc2c1,inactive
11,OC[C@H]1OC([S-])[C@H](O)[C@@H](O)[C@@H]1O.[Au+] (stereo not given in full),10.6 µM (active)
12,COC(=O)[C@@H](N)CS,inactive
13,CCCCCCCCCCCCCCCC(=O)OCCC1CCN(CCCN2c3ccccc3Sc3ccc(S(=O)(=O)N(C)C)cc32)CC1,inactive
14,Nc1ccn(C[C@@H](CO)OCP(=O)(O)O)c(=O)n1,inactive
15,OC[C@H]1O[C@@H](n2cnc3c2NC=NC[C@H]3O)C[C@@H]1O,inactive
16,C[N@+]12CCCC[C@@H]1CCC(=C(c1cccs1)c1cccs1)C2,inactive
17,C[C@H]1C[C@@H]2[C@H]([C@@H](O)C[C@@]3(C)[C@H]2CC[C@]3(O)C(=O)COC(=O)CCC(=O)O)[C@@]2(C)C=CC(=O)C=C12,inactive
18,CN[C@@H]1[C@H](O[C@H]2[C@H](O[C@H]3[C@H](O)[C@@H](O)[C@H](N=C(N)N)[C@@H](O)[C@@H]3N=C(N)N)O[C@@H](C)[C@]2(O)CO)O[C@@H](CO)[C@H](O)[C@H]1O,inactive
19,CN1CCCC(CN2c3ccccc3Sc3ccccc32)C1 (stereo not given),11.9 µM (active)
20,Cc1onc(-c2ccccc2)c1C(=O)N[C@@H]1C(=O)N2[C@@H]1SC(C)(C)[C@@H]2C(=O)O,inactive
